Results on 14 compounds are retold here after PubChem BioAssay AID1347142 (National Center for Advancing Translational Sciences (NCATS), 2019).

Results filed as inconclusive are left out. Activity calls are given as the source filed them. Calls follow the shape of the dose curve; as a rule, active = well fitted inhibition curve with a large enough effect; inconclusive = small, poorly fitted or top-dose-only effect; inactive = no such curve, though single readings can be large or run the other way.
Also: nearly all actives have a fitted effect of over 80% in size.
Potency is read from the fitted curve at half-maximal effect.

N-terminal Xaa-Pro-Lys N-methyltransferase 1 (Homo sapiens), sequence (Q9BV86 whole entry, looked up): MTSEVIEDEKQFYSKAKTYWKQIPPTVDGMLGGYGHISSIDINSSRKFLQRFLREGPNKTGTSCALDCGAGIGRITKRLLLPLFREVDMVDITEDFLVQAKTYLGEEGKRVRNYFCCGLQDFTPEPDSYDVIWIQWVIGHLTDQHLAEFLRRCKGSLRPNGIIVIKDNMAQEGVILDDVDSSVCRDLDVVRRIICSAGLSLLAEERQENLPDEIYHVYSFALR

This assay has as its target N-terminal Xaa-Pro-Lys N-methyltransferase 1 (Homo sapiens) (UniProt Q9BV86). In words: qHTS Assay for Inhibitors of N-terminal methyltransferase 1 (NTMT1): ThioGlo3 Assay Confirmatory Screen, Round 1. The settings on record: NTMT1 SAHH-coupled ThioGlo3 fluorescence, 30 min; series mostly up to 56.8 µM. The method in brief:
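Human NTMT1 at 125 nM was preincubated 1 min at room temperature with compounds at various concentrations or 1 uM RCC1-6 control. Substrate mix (100 uM SAM, 10 uM SAHH, 15 uM ThioGlo3) was added, and fluorescence (Ex 340/Em 450 nm) was read at start and after 30 min, normalized to background.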
In general terms: Quantitative high-throughput screening tests each substance at several concentrations.
Regarding `OCC1OC(n2cnc3c(=S)nc[nH]c32)C(O)C1O` (centres undefined), the Potency is 13.6 µM (active).
The same measure for `C=CCNc1nc(NC2CCN(C)CC2)c2cc(OC)c(OC)cc2n1`: 27.1 µM (active); for `COc1cc2c(NC3CCN(C4CCCCC4)CC3)nc(N3CCCN(C(C)C)CC3)nc2cc1OCCCN1CCCCC1`: 24.1 µM (active).
For `COc1cc2c(NC3CCN(CC4CCCCC4)CC3)nc(N3CCCCCC3)nc2cc1OCCCN1CCCCC1`, the Potency is 24.1 µM (active).
The same measure for `CNC(=O)[C@H]1O[C@H](n2cnc3c(NCc4cccc(I)c4)nc(Cl)nc32)[C@@H](O)[C@@H]1O`: “inactive”; for `COCCCCOc1cc2nc(N3CCCN(C)CC3)nc(NC3CCN(C)CC3)c2cc1OC`: 24.1 µM (active); for `COc1cc2c(NC3CCN(C)CC3)nc(N3CCCN(C)CC3)nc2cc1OCCN(C)CCN(C)C`: 27.1 µM (active).
The same measure for `COc1cc2c(NC3CCN(C(C)C)CC3)nc(N3CCCCCC3)nc2cc1OCCOCCN(C)C`: 21.5 µM (active); for `O=c1[nH]cnc2c1ncn2C1O[C@H](CO)[C@@H](O)[C@H]1O` (some centres undefined): “inactive”; for `COC1C(O)C(CO)OC1n1cnc2c(NC3CCCCC3)ncnc21` (centres undefined): “inactive”.
The same measure for `CCNC(=O)[C@H]1O[C@H](n2cnc3c(N)nc(NCCc4ccc(CCC(=O)O)cc4)nc32)[C@@H](O)[C@@H]1O`: “inactive”.
Take `OC[C@@H]1O[C@@H](n2cnc3c(N[C@H]4CCC[C@@H]4O)ncnc32)[C@H](O)[C@H]1O`: the Potency result is “inactive”.
As for `OC[C@H]1O[C@H](n2cnc3c(NC4CCCC4)nc(Cl)nc32)[C@@H](O)[C@@H]1O`, the Potency entry is “inactive”.
The same measure for `COc1cc2nc(N3CCN(C)CC3)nc(NC3CCCC3)c2cc1OC`: 24.1 µM (active).
